# Screening results from PubChem.
# Sm TGR block – inhibitors of Schistosoma mansoni thioredoxin glutathione reductase; purified TGR, DTNB reduction, TNB absorbance 405 nm; Potency, µM (series often up to 114 µM), usual class: inhibitors; 360,000 tested, 3% active; AID 485364; active means well fitted inhibition curve with a large enough effect; inconclusive means small, poorly fitted or top-dose-only effect; inactive means no such curve, though single readings can be large or run the other way; further: nearly all actives have a fitted effect of over 60% in size
#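 First, TGR (20 nM dispensed) and NADPH were mixed with compound. Second, a 15 min room-temperature incubation followed. Third, further NADPH and then DTNB were added to start the reaction. Finally, TNB absorbance was monitored kinetically.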
# SARS PLpro yeast – blocks SARS-CoV papain-like protease in a yeast assay; 330,000 tested, 0.19% active; S. cerevisiae expressing SARS-CoV PLpro, growth rescue; Potency, µM (top dose mostly 32.9 µM), usual class: activators; calls by dose curve; further: nearly all actives have a fitted effect of over 55% in size
# A number is an active result; i = inactive; ? = inconclusive; nt = no result given; [ ] = another dose, or the depositor's remark. Only some compounds are listed: those with a hit (about 3% of all), similar ones and a draw of the others.
SMILES,Sm TGR block,SARS PLpro yeast
CCOC(=O)C1CCN(C(=O)C2CCN(C3=NS(=O)(=O)C(c4ccc(C)cc4)=C3CC)CC2)CC1,i,nt
Cc1c(Cl)cccc1NS(=O)(=O)c1ccc(-c2ccc(=O)[nH]n2)o1,i,i
Cc1cccc(C2=NCC(=O)N(CC(=O)NCc3ccco3)c3sc4c(c32)CCCC4)c1,18µM,i
CCc1ccc(OC(C)C(=O)Nc2c(C(=O)c3ccccc3)oc3ccccc23)cc1 (centres undefined),i,nt
COc1ccc(-c2nc(Cn3c(SCc4ccc(C)cc4)nc4cccnc43)c(C)o2)cc1OC,i,nt
COc1ccccc1CNC(=O)CN(C)c1nn2c(=O)cc(C)nc2s1,i,nt
CCOc1ccc(C(=O)N2CCCCC2CCN2CCOCC2)cc1 (centres undefined),i,nt
CCOC(=O)/C=C/C(=O)N1CCc2ccccc21,i,i
Cc1nc(S(=O)(=O)c2ccc(Cl)cc2Cl)nc2c1CCC2,25µM,i
Cn1c(Nc2ccc(Cl)cc2)cc(=O)n(C)c1=O,20µM,i
O=C(O)c1cccc(S(=O)(=O)Nc2ccc([N+](=O)[O-])cc2O)c1,i,i
O=C(c1ccc(-c2ccc(Cl)cc2)o1)N1CCN(c2ccc([N+](=O)[O-])cc2Cl)CC1,i,i
COc1ccc(S(=O)(=O)Nc2cc3c(cc2NCc2ccccc2)n(C)c(=O)n3C)cc1OC,i,nt
CCc1ccc(S(=O)(=O)Nc2cc(SCC(=O)O)c(O)c3ccccc23)cc1,6.3µM,i
CS(=O)(=O)c1ncc(Cl)c(C(=O)N2CCN(c3cccc(Cl)c3)CC2)n1,3.5µM,nt
Cc1cccc(-c2nc(SCCCOc3ccccc3Cl)n3[nH]c(=O)cc3n2)c1,i,nt
CCc1ccc(C2c3c(-c4ccccc4O)n[nH]c3C(=O)N2Cc2ccncc2)cc1 (centres undefined),i,nt
c1ccc(-c2nnc(CN3CCCc4ccccc43)o2)cc1,40µM,i
O=[N+]([O-])c1cc(CN(CCO)CCO)ccc1O,?,i
CCOC(=O)c1ccc(N2N=C(C)/C(=C/C=C/c3ccco3)C2=O)cc1,?,i
COc1ccc(/C=C2\CCC/C(=C\C=N\N(C)C)C2=O)cc1,i,i
COc1ccc(C2=NN(CCC(=O)NCCc3ccccc3)C(=O)CC2)cc1,i,nt
COc1ccccc1CCNC(=O)C(=O)NCC1OCCN1S(=O)(=O)c1cccs1 (centres undefined),i,i
Cc1cc2n(c1)CCn1c(C)ccc1-2,45µM,i
COc1ccc(C(=O)COC(=O)/C=C/c2ccco2)cc1F,22µM,i
SMILES,Sm TGR block,SARS PLpro yeast
Cc1nc(S(=O)(=O)c2cccc(Cl)c2)nc2c1CCC2,?,i
Cc1nn(-c2ccc(N3CCOCC3)nn2)c(C)c1CCC(=O)Nc1ccc(F)cc1F,i,nt
COc1ccc(C(C)=O)cc1COC(=O)c1c(C)nn(-c2ccccc2)c1C,?,i
CCC(=O)Nc1ccccc1-c1nc2ccccc2n(Cc2cccc(Br)c2)c1=O,i,nt
Cc1c(Cl)cccc1NS(=O)(=O)c1ccc2c(c1)C1C=CCC1C(c1ccc(C(=O)O)cc1)N2 (centres undefined),20µM,i
Cc1ccc(C)c(CN2CCCN(Cc3ccc(F)cc3)S2(=O)=O)c1,i,nt
Cc1ccc(-c2ccccc2)n1-c1cccc(C(=O)O)c1,20µM,i
Cc1cc(-c2ccc(S(=O)(=O)Nc3cccc(C)c3C)s2)on1,i,nt
O=C(c1ccc(-c2ccc([N+](=O)[O-])cc2)o1)N1CCCCC1,45µM,i
Cc1oc2c(cc(NS(=O)(=O)c3ccc(C(C)C)cc3)c3ccccc32)c1C(=O)O,?,i
Cc1ccc(C(=O)O)cc1-n1c(C)ccc1-c1ccccc1,32µM,nt
O=C1/C(=C/c2ccccc2)CCC1C1CCCC1 (centres undefined),i,i
COc1ccc(-c2cc(C(F)(F)F)nc(SCC(=O)N(C)Cc3ccccc3)n2)cc1,i,nt
CCN(CC)CCCN1C(=O)C(O)=C(C(=O)c2cc3ccccc3o2)C1c1ccccn1 (centres undefined),i[11.4 µM],i
COc1cccc(NC(=O)c2nnn(Cc3ccc(OC)c(Br)c3)c2N)c1,i,nt
COc1ccc(C(C)=O)cc1COC(=O)c1ccc2ccccc2n1,25µM,i
CCOC(=O)CNC(c1ccccc1)c1cc(Br)ccc1NC(=O)OCC (centres undefined),i,i
O=C1CC(N2CCC(n3c(=O)[nH]c4ccccc43)CC2)C(=O)N1Cc1ccccc1 (centres undefined),i,i
Cc1c(NC(C)c2ccccc2O)c(=O)n(-c2ccccc2)n1C (centres undefined),40µM,i
c1ccc(Cc2noc(CN3CCN(C4CCc5ccccc5C4)CC3)n2)cc1 (centres undefined),nt,i
COc1ccccc1-c1n[nH]c(=S)n1Cc1ccccc1,i,i
Cc1cc(C)nc(NS(=O)(=O)c2ccc(NC(=O)COc3ccc(C(C)(C)C)cc3)cc2)n1,i,nt
CC1C/C(=C/c2ccco2)C(=O)/C(=C/c2ccco2)C1 (centres undefined),1.4µM,i
CCCN(C(=O)c1coc(=O)c2ccccc12)c1ccccc1C,i,nt
CCCNS(=O)(=O)c1ccc(CCC(=O)Nc2ccc3c(c2)OCO3)cc1,i,i
SMILES,Sm TGR block,SARS PLpro yeast
COc1ccc(C(=O)OCC(=O)Nc2ccccc2)cc1[N+](=O)[O-],i,i
CC1CCCN(CCCNC(=O)c2cc(Sc3ccc(F)cc3)nc3ccccc23)C1 (centres undefined),i,nt
COc1ccccc1NC(=O)C(=O)NCC(c1ccc2c(c1)OCO2)N1CCN(C)CC1 (centres undefined),i,nt
CCOc1ccc(Nc2cc(=O)n(C)c(=O)n2C)cc1,i,i
Cc1ccccc1CS(=O)(=O)c1nnc([C@H](Cc2ccccc2)NC(=O)OC(C)(C)C)o1,1.1µM,i
O=c1ccc(-c2ccc(S(=O)(=O)Nc3cccc(F)c3)o2)n[nH]1,?,i
COc1cccc(-n2cc3c(=O)n(C)c(=O)n(C)c3c2)c1,45µM,i
CCOc1ccc(C(C)=O)cc1COC(=O)c1cccnc1SC,i,i
CCCC1Nc2ccc(C(=O)O)cc2C2C=CCC12 (centres undefined),40µM,i
Cc1oc(-c2ccc(Cl)cc2)nc1Cn1c(=O)cc(-c2ccccc2)c2c(C)nn(C)c21,i,nt
CC(C)(C)OC(=O)N[C@@H](Cc1ccccc1)c1nnc(SCC(=O)O)o1,i,i
COc1ccccc1CCNC(=O)C(=O)NCC(c1ccco1)S(=O)(=O)c1cccs1 (centres undefined),17.8µM,nt
CCN(CC)C(=O)c1ccc2c(c1)C1C(Cl)C(Sc3ccccc3[N+](=O)[O-])CC1C(C(=O)O)N2 (centres undefined),3.2µM,i
Cc1cccc(NS(=O)(=O)c2ccc(-c3ccc(=O)[nH]n3)o2)c1,40µM,i
c1ccc(Nc2cccc(Nc3ccccc3)n2)cc1,2.82µM,i
CC1CC2(O)c3no[n+]([O-])c3CCC2N1O (centres undefined),i,i
O=C1OC(/C(=C\Nc2ccc(F)cc2F)[N+](=O)[O-])c2ccccc21 (centres undefined),11µM,i
O=C(CSc1ccc2nc(-c3ccccc3)cn2n1)Nc1ccccc1,i,nt
CC(=O)c1ccc2c(c1)C1C=CCC1C(c1ccc(S(=O)(=O)N3CCOCC3)cc1)N2 (centres undefined),28µM,i
O=C(c1ccc(-c2ccccc2)cc1)c1ccc([N+](=O)[O-])cc1,i,i
CSc1sc(-c2n[nH]c(=S)n2C)c2c1C=CCC2,25µM,i
Cc1ccccc1NC(=O)Cc1nc(COC(=O)c2ccc(S(C)(=O)=O)c([N+](=O)[O-])c2)cs1,2.8µM,i
COc1ccc(C(=O)NCC(c2cccnc2)N2CCN(c3ccc(F)cc3)CC2)cc1 (centres undefined),i,nt
Nc1c(N2CCCC2)cc(Cl)c2nonc12,56µM,i
COc1ccc(C(C)=O)cc1COC(=O)c1cc(C)oc1C,?,i
